Hit rate of the full screen: of about 39,000 compounds, about 3,300 (8.5%) were called active. The full list was thinned out, with actives kept by preference.
What follows are molecules tested on HepG2 (assay: cytotoxicity call (relative viability < 0.9)). Conditions: 10 µM.

Compound	cytotoxicity call
C[C@@H]1CCCCO[C@@H](CN(C)S(=O)(=O)c2ccccc2)[C@@H](C)CN([C@@H](C)CO)C(=O)c2cc(NC(=O)Nc3ccc(F)cc3)ccc2O1	inactive
C[C@H](CO)N1C[C@H](C)[C@@H](CN(C)C(=O)CCN2CCCCC2)Oc2ncc(C#Cc3ccccc3)cc2C1=O	inactive
C[C@H](CO)N1C[C@H](C)[C@H](CN(C)S(=O)(=O)c2ccc3c(c2)OCCCO3)OCc2cn(nn2)CCCC1=O	inactive
C[C@@H]1CCCCO[C@H](CN(C)C(=O)Cc2ccccc2)[C@@H](C)CN([C@H](C)CO)C(=O)c2cc(NC(=O)Nc3ccc4c(c3)OCO4)ccc2O1	inactive
C=CCC[C@H](Cc1ccc(F)cc1)C(=O)O[C@@H](CNC(=O)[C@H](CC=C)CC(=O)N(CCO)Cc1ccccc1)c1ccccc1	inactive
C[C@H](CO)N1C[C@H](C)[C@H](CN(C)S(=O)(=O)c2cccs2)OCCCC[C@H](C)Oc2ccc(NS(=O)(=O)c3ccc(Cl)cc3)cc2C1=O	inactive
CC(C)(C)[S@@](=O)N1Cc2cc(C(=O)N3CCCCC3)nc(-c3cccc(-c4ccc(F)cc4)c3)c2[C@H]1CCO	inactive
O=C(C[C@@H]1C=C[C@H](NC(=O)c2cnccn2)[C@@H](CO)O1)NCc1ccccc1F	inactive
Fc1ccc(C2=NNC3=NCCN3C2)cc1F	inactive
COc1ccc(C#Cc2ccc3c(c2)[C@]2(C(=O)N3)[C@H](c3ccccc3OCCO)N3[C@H](c4ccccc4)[C@H](c4ccccc4)OC(=O)[C@H]3[C@@H]2C(=O)N2CCc3cc(OC)c(OC)cc3C2)cc1	inactive
C[C@@H]1CN([C@@H](C)CO)C(=O)c2cccc(NS(=O)(=O)c3ccccc3)c2O[C@H]1CN(C)Cc1ccc(-c2ccccc2)cc1	inactive
O=C(C[C@H]1CC[C@@H]2[C@H](COC[C@@H](O)CN2Cc2cc(F)ccc2F)O1)N[C@H]1CCN(Cc2ccccc2)C1	active
C[C@H]1CN([C@@H](C)CO)C(=O)Cc2cc(NC(=O)Nc3ccc4c(c3)OCO4)ccc2O[C@@H]1CN(C)Cc1ccc(Oc2ccccc2)cc1	inactive
COc1ccc([C@H]([C@H](Cc2ccccc2)OC(C)=O)N(CC#C[C@@H](O)c2ccccc2)[C@@H](Cc2ccccc2)C(OC)OC)cc1	active
CC(=O)OCC1=C(C(=O)O)N2C(=O)[C@@H](NC(=O)CSc3ccncc3)[C@H]2SC1	inactive
Cc1noc(C)c1NC(=O)N(C)C[C@@H]1Oc2c(NS(=O)(=O)c3ccccc3)cccc2C(=O)N([C@@H](C)CO)C[C@@H]1C	inactive
C[C@H](CO)N1C[C@H](C)[C@H](CN(C)C(=O)Nc2cccc3ccccc23)Oc2ccc(NS(=O)(=O)c3ccc(Cl)cc3)cc2CC1=O	inactive
COc1c(C)c2c(c(O)c1CC=C(C)CCC(=O)O)C(=O)OC2	active
C[C@@H]1CCCCO[C@@H](CN(C)Cc2ccc3c(c2)OCO3)[C@H](C)CN([C@@H](C)CO)C(=O)c2cc(NC(=O)C3CCCCC3)ccc2O1	inactive
O=C1CN(S(=O)(=O)Cc2ccccc2)C[C@H]2[C@H](c3ccc(C#Cc4ccc(F)cc4)cc3)[C@H](CO)N12	inactive
COc1ccc(NC(=O)Nc2ccc3c(c2)C(=O)N([C@@H](C)CO)C[C@H](C)[C@H](CN(C)C(=O)C2CCCCC2)OCCCC[C@H](C)O3)cc1	active

Compound	cytotoxicity call
C[C@@H]1CCCCO[C@H](CN(C)C)[C@H](C)CN([C@@H](C)CO)C(=O)c2cc(NC(=O)Nc3ccc(C(F)(F)F)cc3)ccc2O1	active
Cc1ccc(S(=O)(=O)Nc2cccc3c2O[C@H](CN(C)Cc2ccc(-c4ccccc4)cc2)[C@H](C)CN([C@H](C)CO)C3=O)cc1	active
COc1ccc(NC(=O)Nc2ccc3c(c2)C(=O)N([C@@H](C)CO)C[C@H](C)[C@@H](CN(C)Cc2ccc(Cl)c(Cl)c2)OCCCC[C@@H](C)O3)cc1	inactive
C[C@H](NC(=O)N(C)C[C@@H]1OCc2ccccc2-c2c(n(C)c3ccccc23)C(=O)N([C@@H](C)CO)C[C@H]1C)c1ccccc1	inactive
C[C@H](CO)N1C[C@H](C)[C@@H](CN(C)Cc2ccc(C(F)(F)F)cc2)OCCCC[C@H](C)Oc2ccc(NS(=O)(=O)c3cccs3)cc2C1=O	inactive
C[C@@H]1CCCn2nncc2COCCNC1=O	inactive
C[C@@H]1CN([C@H](C)CO)C(=O)Cc2cc(NC(=O)C3CC3)ccc2O[C@H]1CN(C)Cc1ccc(C(=O)O)cc1	inactive
C[C@@H]1CCCCO[C@@H](CN(C)C(=O)Nc2ccccc2)[C@@H](C)CN([C@H](C)CO)C(=O)c2cc(NC(=O)Nc3cccc4ccccc34)ccc2O1	inactive
COc1ccccc1C(=O)Nc1ccc2c(c1)C(=O)N(C)[C@H]1CC[C@@H](CC(=O)NCCc3ccncc3)O[C@H]1CO2	inactive
C[C@H](NC(=O)N(C)C[C@H]1OCc2ccccc2-c2c(n(C)c3ccccc23)C(=O)N([C@@H](C)CO)C[C@@H]1C)c1ccccc1	inactive
C[C@@H]1CN([C@H](C)CO)C(=O)c2cc(NC(=O)NC3CCCCC3)ccc2O[C@@H](C)CCCCO[C@H]1CN(C)Cc1ccc2c(c1)OCO2	inactive
COCC#Cc1ccc2c(c1)O[C@H](CN(C)C(=O)Nc1ccccc1F)[C@H](C)CN([C@@H](C)CO)S2(=O)=O	inactive
CC1(N)CCN(c2cccnc2NC(=O)c2nc(-c3ncccc3C(F)(F)F)cnc2N)CC1	inactive
O=S1(=O)C[C@H](NC[C@H]2C[C@@H]3C=C[C@H]2C3)[C@@H](O)C1	inactive
CO[C@@H]1[C@H](N(C)C(=O)c2ccccc2)C[C@H]2O[C@]1(C)n1c3ccccc3c3c4c(c5c6ccccc6n2c5c31)C(=O)NC4	active
Cc1cccc(OC[C@H](O)Cn2c(N3CCN(C)CC3)nc3c2c(=O)n(C)c(=O)n3C)c1	inactive
COc1ccc(CN(C)C[C@H]2OCCCC[C@H](C)Oc3ccc(NC(=O)C4CCCCC4)cc3C(=O)N([C@@H](C)CO)C[C@H]2C)cc1	inactive
C[C@@H]1CCCCO[C@H](CN(C)C(=O)Nc2ccc(F)cc2)[C@H](C)CN([C@@H](C)CO)C(=O)c2cc(NC(=O)CCC(F)(F)F)ccc2O1	inactive
C[C@@H]1CCCCO[C@H](CN(C)Cc2ccccc2)[C@H](C)CN([C@H](C)CO)C(=O)c2cc(NC(=O)Nc3ccc(F)cc3)ccc2O1	inactive
C[C@H]1Cc2cc(S(=O)(=O)N(C)CC(=O)N3CCOCC3)ccc2N1C(=O)C1CC1	inactive
C[C@@H]1CN([C@@H](C)CO)C(=O)c2cc(NC(=O)Nc3ccc4c(c3)OCO4)ccc2O[C@@H](C)CCCCO[C@H]1CN(C)Cc1ccc(C(F)(F)F)cc1	inactive

Compound	cytotoxicity call
COc1ccc(S(=O)(=O)Nc2ccc3c(c2)C(=O)N([C@H](C)CO)C[C@H](C)[C@H](CN(C)Cc2ccc(Oc4ccccc4)cc2)O3)cc1	inactive
COc1ccc(C=CC(=O)O)cc1OC	inactive
C[C@@H]1CN([C@H](C)CO)C(=O)c2cc(NS(=O)(=O)c3ccccc3)ccc2O[C@@H](C)CCCCO[C@@H]1CN(C)S(=O)(=O)c1ccc(Cl)cc1	inactive
Cc1ccc(S(=O)(=O)Nc2ccc3c(c2)C(=O)N([C@@H](C)CO)C[C@H](C)[C@H](CN(C)C(=O)NC2CCCCC2)OCCCC[C@H](C)O3)cc1	inactive
COc1ccc(CN(C)C[C@@H]2OCCCC[C@@H](C)Oc3ccc(NC(=O)Nc4ccc5c(c4)OCO5)cc3C(=O)N([C@H](C)CO)C[C@H]2C)cc1	inactive
C[C@@H]1CN([C@H](C)CO)C(=O)c2cc(NC(=O)Nc3ccc(F)cc3)ccc2O[C@@H](C)CCCCO[C@@H]1CN(C)S(=O)(=O)c1ccc(Cl)cc1	inactive
Cc1noc(C)c1S(=O)(=O)Nc1ccc2c(c1)CC(=O)N([C@@H](C)CO)C[C@H](C)[C@@H](CN(C)Cc1ccc(Oc3ccccc3)cc1)O2	inactive
Cc1nc[nH]c1CN(C)[C@H](C)C(=O)N(C)C	inactive
CC(C)NC(=O)Nc1ccc2c(c1)CC(=O)N([C@H](C)CO)C[C@@H](C)[C@H](CN(C)S(=O)(=O)c1ccc(F)cc1)O2	inactive
C[C@@H]1CN([C@@H](C)CO)C(=O)c2cc(NC(=O)Cc3cn(C)c4ccccc34)ccc2O[C@@H]1CN(C)Cc1ccc(Oc2ccccc2)cc1	inactive
CC1=CC(=O)c2ccccc2C1=O	active
C[C@@H]1CCCCO[C@@H](CN(C)Cc2ccc(C(F)(F)F)cc2)[C@@H](C)CN([C@H](C)CO)C(=O)c2cc(NC(=O)Cc3ccccc3)ccc2O1	active
C[C@@H]1CN([C@@H](C)CO)C(=O)c2cccc(NC(=O)NC3CCCCC3)c2O[C@@H]1CN(C)Cc1ccc(Cl)c(Cl)c1	inactive
COC(=O)C1=C(C)NC(C)=C(C(=O)OCCN(C)Cc2ccccc2)C1c1cccc([N+](=O)[O-])c1.Cl (stereo not drawn)	inactive
C[C@@H]1CN([C@@H](C)CO)C(=O)Cc2cc(NC(=O)Cc3cn(C)c4ccccc34)ccc2O[C@H]1CN(C)Cc1ccc(Oc2ccccc2)cc1	active
Cc1ccccc1-c1ccc2c(c1)O[C@@H](CN(C)C(=O)Nc1ccc(C(F)(F)F)cc1)[C@@H](C)CN([C@@H](C)CO)S2(=O)=O	inactive
C[C@H]1CCCCO[C@@H](CN(C)Cc2ccncc2)[C@@H](C)CN([C@@H](C)CO)C(=O)c2cc(NC(=O)Cc3ccccc3)ccc2O1	inactive
CCCCc1oc2ccc(NS(C)(=O)=O)cc2c1C(=O)c1ccc(OCCCN(CCCC)CCCC)cc1	active
O=C1CN(S(=O)(=O)Cc2ccccc2)C[C@@H]2[C@@H](c3ccc(C#Cc4ccc(F)cc4)cc3)[C@@H](CO)N12	active
CC(C)Cc1ccc([C@@H](C)C(=O)Nc2ccc(Cl)cc2)cc1	active

— the antibiotic and cytotoxicity screens of Wong et al. (2023)
